The values that follow come from publication PMC4336329 (PLoS ONE, 2015).

Screen size: about 310,000 compounds; about 14,000 (4.5%) showed an effect of 50% or more. Effects have a minus sign here. The entries come from a sample that favours strong results as a whole.
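Note: peak tail current of the secondary pulse compared with the same well before compound.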

This experiment deals with human ether-à-go-go-related gene (hERG) potassium channel (human, UniProt Q12809). The experiment can be described thus: primary screen, population patch clamp on CHO cells stably expressing hERG; higher = less effect of the substance.
Chain of human ether-à-go-go-related gene (hERG) potassium channel (Q12809 whole entry, looked up): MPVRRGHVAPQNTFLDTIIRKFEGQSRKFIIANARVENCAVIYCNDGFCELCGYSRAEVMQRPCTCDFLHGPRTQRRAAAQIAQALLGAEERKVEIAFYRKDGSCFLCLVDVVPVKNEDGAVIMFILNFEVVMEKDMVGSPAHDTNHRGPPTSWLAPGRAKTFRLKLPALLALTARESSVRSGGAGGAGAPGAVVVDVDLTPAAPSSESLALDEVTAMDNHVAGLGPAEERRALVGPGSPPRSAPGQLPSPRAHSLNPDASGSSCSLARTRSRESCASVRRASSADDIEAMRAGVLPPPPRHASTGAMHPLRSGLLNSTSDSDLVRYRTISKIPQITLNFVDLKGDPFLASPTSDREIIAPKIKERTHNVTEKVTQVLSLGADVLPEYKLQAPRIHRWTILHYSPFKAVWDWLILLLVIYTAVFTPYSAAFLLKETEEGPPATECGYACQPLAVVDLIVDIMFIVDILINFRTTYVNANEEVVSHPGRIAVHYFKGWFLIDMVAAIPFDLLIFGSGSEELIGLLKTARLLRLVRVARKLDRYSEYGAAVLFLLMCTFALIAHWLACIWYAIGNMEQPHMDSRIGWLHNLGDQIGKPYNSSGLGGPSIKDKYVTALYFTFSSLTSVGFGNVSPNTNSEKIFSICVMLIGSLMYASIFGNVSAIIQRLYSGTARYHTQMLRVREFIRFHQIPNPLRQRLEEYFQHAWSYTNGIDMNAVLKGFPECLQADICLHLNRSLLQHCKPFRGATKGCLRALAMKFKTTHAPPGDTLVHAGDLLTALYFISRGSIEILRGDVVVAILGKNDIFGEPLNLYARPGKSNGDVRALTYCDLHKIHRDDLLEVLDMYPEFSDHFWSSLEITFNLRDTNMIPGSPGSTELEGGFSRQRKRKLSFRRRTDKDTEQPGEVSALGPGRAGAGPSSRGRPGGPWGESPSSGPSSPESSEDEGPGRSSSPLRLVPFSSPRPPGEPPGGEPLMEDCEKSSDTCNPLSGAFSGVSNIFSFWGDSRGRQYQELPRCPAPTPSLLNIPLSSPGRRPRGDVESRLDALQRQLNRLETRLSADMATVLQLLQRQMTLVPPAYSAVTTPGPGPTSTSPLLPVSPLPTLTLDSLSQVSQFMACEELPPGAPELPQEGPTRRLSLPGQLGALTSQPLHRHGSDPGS
`Cc1cc2nc3n(c2cc1C)CC1CC(C(=O)NCCc2cccs2)N(C)C31` (stereo not shown): the “hERG current change (%, negative = inhibition) at 10uM” value turned out to be -38.5%. For the compound `CCOC(=O)C1CCN(C(=O)CS(=O)Cc2nc(-c3ccc(C)cc3)oc2C)CC1` (stereo not shown), the “hERG current change (%, negative = inhibition) at 10uM” value amounted to -0.626%. To `O=c1c2ccccc2nc2n1CC/C2=C\N1CCN(c2ccc([N+](=O)[O-])cc2)CC1` belongs -78.1%.

In the case of `CN1CCCN(S(=O)(=O)c2cccc(C#N)c2)CC1.Cl`, the “hERG current change (%, negative = inhibition) at 10uM” value is 6.61%. To `COc1ccc(-c2oc3ncnc(NCCCN4CCOCC4)c3c2-c2ccc(OC)cc2)cc1` belongs 2.49%. In the case of `CCCCC(=Nc1ccccc1OC)C1=C(O)CC(c2ccccc2)CC1=O` (stereo not shown), the “hERG current change (%, negative = inhibition) at 10uM” value is recorded as 3.11%. Turning to `CCOc1cc(C(=S)N2CCOCC2)ccc1OC(=O)c1cccc(C)c1`, the “hERG current change (%, negative = inhibition) at 10uM” value is listed as -42%.

With `CC(C)Oc1ccc(C(CC(=O)N(C)CCC#N)c2ccc(F)cc2)cc1` (stereo not shown), the “hERG current change (%, negative = inhibition) at 10uM” value is -59.2%. On to `Cc1ccccc1C(=O)N1CCC(C(=O)Nc2ccc3c(c2)OCO3)CC1`, for which the “hERG current change (%, negative = inhibition) at 10uM” value is 3.97%.

With `CC(=O)N/C(=C/c1ccc2c(c1)OCO2)C(=O)NCCO`, the “hERG current change (%, negative = inhibition) at 10uM” value is 9.66%. Turning to `COC(=O)N(NC(=O)C(O)(c1ccccc1)c1ccccc1)c1ccccc1`, the “hERG current change (%, negative = inhibition) at 10uM” value is recorded as 9.59%. To `CCOc1ccc(CN2CCC(n3nccc3NC(=O)C3CC3)CC2)cc1CO` belongs -57.1%. On to `CC(=O)C1=C(O)C(=O)N(c2cccc(Br)c2)C1c1ccc(Br)cc1` (stereo not shown), for which the “hERG current change (%, negative = inhibition) at 10uM” value came out at 15.8%. Then `Cn1c(=O)[nH]c(=O)c2c1nc(NCCCO)n2CCCc1ccccc1`, with -5.36%; and `CC(=O)N1CCN(Cc2nc3cc(NC(=O)c4ccccc4C)ccc3n2C)CC1`, with 10.2%. For the compound `CC(C)NC(=O)C1(O)c2ccccc2NC(=O)N1c1ccc(Cl)c(Cl)c1` (stereo not shown), the “hERG current change (%, negative = inhibition) at 10uM” value worked out at 9.1%. `Cc1nc(NCCN2CCOCC2)c2oc3ccccc3c2n1.Cl`: the “hERG current change (%, negative = inhibition) at 10uM” value was -31.5%. Then `COc1ccc(F)cc1S(=O)(=O)NCC(c1ccco1)N1CCc2ccccc2C1` (stereo not shown), with -30.4%; and `CN1CCN(c2nc3c(c(=O)[nH]c(=O)n3C)n2Cc2ccc([N+](=O)[O-])cc2)CC1`, with -59%. In the case of `Fc1ccc(NC(=S)NCCc2ccccn2)cc1`, the “hERG current change (%, negative = inhibition) at 10uM” value is given as 7.88%. Then `O=C(O)C1OC(C(=O)O)C2C1C(F)(F)C2(F)F` (stereo not shown), with 14.3%; and `CCN(CC)CCC(c1ccc(OC)cc1)c1c(O)cc(OC)cc1OC` (stereo not shown), with -66.4%; and `COc1ccc(-c2nc(-c3ccc(NC(=O)c4ccncc4)cc3)no2)cc1OC`, with 7.54%. On to `Cc1ccc(NC(=O)CSCC(=O)N2CCN(c3cccc(C(F)(F)F)c3)CC2)cc1`, for which the “hERG current change (%, negative = inhibition) at 10uM” value was -13%. To `COC(=O)N/N=C/c1cn(CCOc2ccc(OC)cc2)c2ccccc12` belongs 16.8%. Regarding `COCCCNC(=O)CN(c1cc(Cl)ccc1OC)S(C)(=O)=O`, the “hERG current change (%, negative = inhibition) at 10uM” value is recorded as 17.4%. Regarding `O=C1NC(=S)N/C1=C/c1cccn1-c1ccc([N+](=O)[O-])cc1`, the “hERG current change (%, negative = inhibition) at 10uM” value was 12.8%. To `CCN1CCN(C(=O)C2CCN(c3nnc(C)c4c(C)n(-c5ccc(C)cc5)nc34)CC2)CC1` belongs 3.86%. In the case of `C=CCc1ccc(OCCOc2cccc3ccc(C)nc23)c(OC)c1.O=C(O)C(=O)O`, the “hERG current change (%, negative = inhibition) at 10uM” value is -6.6%. Then `COC(=O)c1cc(CSC(=N)N)ccc1OCCC(C)C.Cl`, with -3.46%; and `COc1cccc(NC(=S)N(Cc2ccc(Cl)cc2)Cc2ccc(C(=O)O)cc2)c1`, with 25.6%; and `COc1cccc(N2C(=O)Nc3ccc(Br)cc3C2(O)C(=O)NCCCN(C)C)c1` (stereo not shown), with 19.3%. Then `COc1ccc(/C=C2\SC(=S)N(NS(=O)(=O)c3ccccc3)C2=O)c(OC)c1`, with -33.1%; and `COCCn1nnnc1C(c1cccc(C#N)c1)N1CCCCCC1.Cl` (stereo not shown), with -56.6%. On to `CCc1nnc(NC(=O)CCN2C(=O)c3ccccc3S2(=O)=O)s1`, for which the “hERG current change (%, negative = inhibition) at 10uM” value is on record as 17.3%.

Regarding `O=C(Nc1nc2ccccc2s1)c1ccc(N2CCCCC2)c([N+](=O)[O-])c1`, the “hERG current change (%, negative = inhibition) at 10uM” value is given as 6.67%. To `O=C(N/C(=C/c1cccc([N+](=O)[O-])c1)C(=O)N1CCOCC1)c1ccccc1Br` belongs -7.05%; to `NC(=O)c1ccc(NC(=O)CSc2nnc(-c3ccncc3)n2Cc2ccco2)cc1`, 2.42%; to `CCOC(=O)CSc1nc2ccccc2c(=O)n1Cc1ccco1`, -18.1%. Then `O=C(c1ccccc1)N(Cc1cccs1)C1CCS(=O)(=O)C1` (stereo not shown), with 12%; and `O=C(CN1CCN(Cc2ccc(Cl)cc2)CC1)N/N=C/c1c[nH]c2ccccc12`, with -52.9%; and `O=C(Nc1ccccc1N1CCCC1)c1ccc(Cl)cc1Cl`, with 8.88%.

As for `CCc1cc(Cn2nc(-c3ccccc3)cc2C(=O)NCC2CC2)on1`, the “hERG current change (%, negative = inhibition) at 10uM” value was -51.8%. On to `COc1ccc(CN2CCN(C(C)C)C(CCO)C2)cc1Cn1cccn1` (stereo not shown), for which the “hERG current change (%, negative = inhibition) at 10uM” value is 8.43%. In the case of `COc1ccc(OC)c(CC(=O)O)c1`, the “hERG current change (%, negative = inhibition) at 10uM” value is reported as 10.8%.

With `CN1CCC(=O)N([C@H](COc2ccccc2)Cc2ccccc2)CC1`, the “hERG current change (%, negative = inhibition) at 10uM” value is given as -28.5%.

As for `CC1CCCN(CCS(=O)(=O)c2ccccc2)C1` (stereo not shown), the “hERG current change (%, negative = inhibition) at 10uM” value is 3.59%.

Regarding `COc1ccccc1C(O)(C(=O)NN(C)c1ccccc1)c1ccccc1OC`, the “hERG current change (%, negative = inhibition) at 10uM” value amounted to 9.03%. Then `Cc1ccc(NC(=S)NCC2CCN(C(C)c3ccccc3)C2)cc1C` (stereo not shown), with -44.6%; and `CCN(CC)S(=O)(=O)c1cccc(NC(=O)CNc2cccc(S(=O)(=O)N3CCCC3)c2)c1`, with 5.46%.

In the case of `CCN(Cc1ccc(OC)c(COC)c1)CC1CCCN(CCc2cccc(F)c2)C1` (stereo not shown), the “hERG current change (%, negative = inhibition) at 10uM” value is reported as -67.7%. To `COc1ccc(N2CCN(CCCNC(=O)C(=O)c3c(C)n(C)c4ccccc34)CC2)cc1` belongs -64.1%. To `COC(=O)NCC(c1ccco1)N1CCN(c2ccc(F)cc2)CC1` (stereo not shown) belongs -1.75%. Turning to `CCOC(=O)c1csc(NC(=O)c2ccccc2)n1`, the “hERG current change (%, negative = inhibition) at 10uM” value came to -8.86%.

Take `CCOc1ccccc1N1CCN(C(=O)c2ccncc2)CC1`: the “hERG current change (%, negative = inhibition) at 10uM” value came out at -8.78%. To `Cc1ccc(NC(NC(=O)OCCn2c([N+](=O)[O-])cnc2C)C(Cl)(Cl)Cl)cc1` (stereo not shown) belongs 6.71%; to `OCCCCO`, 13.7%; to `Cc1ccc(SC(C)c2nc(-c3ccncc3)no2)cc1` (stereo not shown), -24.3%. Then `CCC(c1nnnn1CCc1ccccc1)N1CCN(C(=O)c2ccco2)CC1.Cl` (stereo not shown), with -28%; and `CC(=O)c1cccc(S(=O)(=O)N(C)C2CCN(C)CC2)c1.Cl`, with -2.43%.

With `CCCCN1C(=O)/C(=C/c2ccc(N3CCCCCC3)cc2)C(=O)NC1=S`, the “hERG current change (%, negative = inhibition) at 10uM” value is recorded as -22.9%. As for `Cc1ccc(S(=O)(=O)NCCC(=O)NCc2ccccn2)cc1`, the “hERG current change (%, negative = inhibition) at 10uM” value was 11.1%. To `OCC[C@H]1C[C@H](O)[C@@H](O)[C@]2(CCCc3ccccc3O2)O1` belongs 0.151%; to `O=C(COC(=O)CNC(=O)c1ccccc1F)Nc1ccc2[nH]c(=O)[nH]c2c1`, 10.2%; to `O=c1cc(CSc2ccc(Cl)cc2)nc(-c2ccccn2)[nH]1`, -0.0469%.

Regarding `CN(CC(=O)Nc1cccc(F)c1)C(=O)C1CCN(C(=O)c2ccc(Cl)cc2)CC1`, the “hERG current change (%, negative = inhibition) at 10uM” value is listed as -55.5%. Then `CC(=NC1CC1)c1c(-c2ccccc2)[nH]n(-c2nc3ccccc3s2)c1=O`, with 9.63%; and `Clc1ccc(SCCOCCN2CCCCCC2)cc1.O=C(O)C(=O)O`, with -73.3%. To `CCC(=O)N/N=C/c1ccc(OS(=O)(=O)c2ccccc2)cc1` belongs -17.5%. To `Cc1nn(Cc2ccc(Cl)cc2)c2sc(C(=O)O)cc12` belongs 31.1%; to `Cn1c(=O)[nH]c(=O)c2c1nc(Br)n2Cc1cccc(Br)c1`, 15.1%; to `CCCC(=O)N1CCN(c2ccc(NC(=O)c3ccc(Br)o3)cc2)CC1`, -8.1%.

As for `Cc1c(C(=O)NCCN2CCOCC2)sc2nc(-c3ccc(F)cc3)cn12`, the “hERG current change (%, negative = inhibition) at 10uM” value turned out to be -23.6%. Then `CCN(CC)S(=O)(=O)c1ccc(Cl)c(NC(=O)COC(=O)c2ccc(O)cc2)c1`, with -21.4%; and `CCOC(=O)N1CCc2c(sc3[nH]c(=S)[nH]c(=S)c23)C1`, with 13.4%. For `O=C(COC(=O)c1ccccc1F)NC(=O)NC1CCCC1`, the “hERG current change (%, negative = inhibition) at 10uM” value is given as 1.24%.

Take `CC(NC(=O)c1cc2c(=O)n3ccccc3nc2n(CC2CCCO2)c1=N)c1ccccc1` (stereo not shown): the “hERG current change (%, negative = inhibition) at 10uM” value is listed as -75.2%. Regarding `O=C(Nc1ccc(F)c(F)c1)c1cccnc1`, the “hERG current change (%, negative = inhibition) at 10uM” value is given as 0.898%.

Turning to `COC(=O)[C@@H]1CCCN1Cc1c(C(=O)N2CCOCC2)nc2c(C)cccn12`, the “hERG current change (%, negative = inhibition) at 10uM” value is 24.1%. For the compound `CCCOC(=O)C[N+](C)(C)CCOC1CC2CCC1(C)C2(C)C.[Br-]` (stereo not shown), the “hERG current change (%, negative = inhibition) at 10uM” value is recorded as 13%. `C=CCN=C1N[C@@H](c2ccccc2)C(C(=O)OC)=C(C)N1CC`: the “hERG current change (%, negative = inhibition) at 10uM” value was 1.27%. To `O=C(COc1ccc(Cl)cc1Cl)NCCCNC(=O)c1cnccn1` belongs -56.5%. To `CCn1c(O)c(/C=N/NC(=O)c2ccccc2)c(=O)n(CC)c1=S` belongs 13.6%.

With `CCOC(=O)C1(CCOC)CCN(Cc2ccc(COC)o2)CC1`, the “hERG current change (%, negative = inhibition) at 10uM” value is listed as 32.9%.

Take `CCN(CC)S(=O)(=O)c1cccc(NC(=O)c2ccc(Br)cc2)c1`: the “hERG current change (%, negative = inhibition) at 10uM” value is reported as 4.07%.
